The full ranking holds about 18,000 sequences; the median of “log2 normalized intensity” is about 0.36, and the highest 2% start at about 7.3. The list comes from a sample in which the highest values are over-represented; it also holds similar and randomly drawn sequences.
Molecular target: T1, HNF4alpha8 (COS-7 nuclear extract) (Homo sapiens, UniProt P41235-5 1-452)
T1 sequence: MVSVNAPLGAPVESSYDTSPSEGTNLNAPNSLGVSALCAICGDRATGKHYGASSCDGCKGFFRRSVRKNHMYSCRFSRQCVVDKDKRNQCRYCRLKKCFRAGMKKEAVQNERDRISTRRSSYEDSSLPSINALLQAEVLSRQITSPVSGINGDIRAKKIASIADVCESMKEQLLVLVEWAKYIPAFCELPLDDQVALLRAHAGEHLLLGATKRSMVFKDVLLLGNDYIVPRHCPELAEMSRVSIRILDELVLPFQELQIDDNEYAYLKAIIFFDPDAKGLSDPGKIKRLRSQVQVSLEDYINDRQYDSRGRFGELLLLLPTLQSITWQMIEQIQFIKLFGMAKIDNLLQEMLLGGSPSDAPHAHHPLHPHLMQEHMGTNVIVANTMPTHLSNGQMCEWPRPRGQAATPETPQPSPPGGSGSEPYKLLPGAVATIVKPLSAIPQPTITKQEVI
Test: protein-binding microarray; COS-7 nuclear extract on double-stranded Agilent 4x180k PBM; binding buffer, salt, pH and temperature not given in the material; high values mean tight binding
Conditions: chain copies: 2; label: 3' end of strand 1 on the slide; dsDNA, one strand shown
Outline: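 Binding signal was defined as the normalized, background-corrected gProcessedSignal reported by Agilent software. It came from nuclear extracts of COS-7 cells transiently transfected with a human HNF4α isoform expression vector, applied to a custom Agilent SurePrint G3 4x180k array. That array held ~44,000 test sequences in quadruplicate as double-stranded ~60-nt oligonucleotides, and bound HNF4α was imaged at 2-µm resolution on an Agilent G2565CA scanner.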

| Sequence | binding signal [log2 normalized intensity] |
| --- | --- |
| AGGACTTTGGACCGTCTTGTGGATCCTTGGGCCTAGGGAGATTAGAGTATCGGTCGA | 5.27 |
| AGGTGCAAAGTACATATTTACTTACCTTTTGCCTAGGGAGATTAGAGTATCGGTCGA | 3.68 |
| TGATAGCCATCTGGTGGACTTTGCTCTGCTGCCTAGGGAGATTAGAGTATCGGTCGA | 8.15 |
| TCCTGGAACTCTGACCTTTGCCCCCAGCCTGCCTAGGGAGATTAGAGTATCGGTCGA | 10.1 |
| GACCTGTCTTCCTGGTGACCTTTGTTTGGTGCCTAGGGAGATTAGAGTATCGGTCGA | 5.66 |
| CCTGTTTGACCTTCGAACCCTTGCCATTTAGCCTAGGGAGATTAGAGTATCGGTCGA | 7.81 |
| CATTGATAATTCAGTTTCATTGCACTTTGCGCCTAGGGAGATTAGAGTATCGGTCGA | 4.62 |
| CATTCACATGACCTTTGTCCGTTCCTGCCTGCCTAGGGAGATTAGAGTATCGGTCGA | 6.63 |
| GAATGACTTTGGGGAAATGACCTTTGTCCAGCCTAGGGAGATTAGAGTATCGGTCGA | 9.48 |
| GGCTGCAGAGGTTTCGCAAGGACGTGACCTGCCTAGGGAGATTAGAGTATCGGTCGA | 3.33 |
| CTCCTTGGAAGTCGCCGTGAGGTTATTTGCGCCTAGGGAGATTAGAGTATCGGTCGA | 0.914 |
| ACCGACCTTTGGTTCCTGAACTCAAACCCCGCCTAGGGAGATTAGAGTATCGGTCGA | 3.35 |
| GGGACTAGCCTTATCTCAGATGAGACTTTGGCCTAGGGAGATTAGAGTATCGGTCGA | 2.03 |
| GACGGGAGGAAAACTGGGCAAAGGTCAGGAGCCTAGGGAGATTAGAGTATCGGTCGA | 5.58 |
| CAAAGGTCATAATTTGATCCAGTGTGCAAAGCCTAGGGAGATTAGAGTATCGGTCGA | 4.08 |
| GCATGACCTCAACTCTCAGTTTGGCTCTTAGCCTAGGGAGATTAGAGTATCGGTCGA | 0.116 |
| CCCTCGGGCCGGGAAACGCCCTCGGCGCGCGCCTAGGGAGATTAGAGTATCGGTCGA | 1.34 |
| GAGGTGTCAGCCACCCCTCCTCCTGGGGGCGCCTAGGGAGATTAGAGTATCGGTCGA | 2.93 |
| AAATATTGTCAGTGAGGAATGTGCAAACGGGCCTAGGGAGATTAGAGTATCGGTCGA | 0.32 |
| CTTTGATAGCCAAGCCAACCAGGAGAATTTGCCTAGGGAGATTAGAGTATCGGTCGA | 2.31 |
| GACCAGCGTGTGGCGCCATTTCAGGTCCACGCCTAGGGAGATTAGAGTATCGGTCGA | 1.74 |
| ATGTCAGGAGCCCCACTGTAGTAAGGGAGTGCCTAGGGAGATTAGAGTATCGGTCGA | -0.892 |

| Sequence | binding signal [log2 normalized intensity] |
| --- | --- |
| AATCATGGGCCCACAGATGATCAAAGGTCAGCCTAGGGAGATTAGAGTATCGGTCGA | 7.91 |
| TTTGGCCCCCAGAGCCCCGTGTCTCCCTACGCCTAGGGAGATTAGAGTATCGGTCGA | 4.89 |
| AAAAAATGGGCAAAGGACAATAATGAATAAGCCTAGGGAGATTAGAGTATCGGTCGA | -0.651 |
| TGACCTTTGTCCTGGCACAACTGGATGGTGGCCTAGGGAGATTAGAGTATCGGTCGA | 5.2 |
| GGCCGTGAAGCCGTCCTGTCCTGGACTTTCGCCTAGGGAGATTAGAGTATCGGTCGA | 4.47 |
| AGTTATATCTTACCTCCTTCTCCCCCATGCGCCTAGGGAGATTAGAGTATCGGTCGA | 4.73 |
| TCTAAGACATAACACAGGTGACCTTTGCTCGCCTAGGGAGATTAGAGTATCGGTCGA | 8.96 |
| CCTGACCCCCAGTGGAATGTGCCCTTTGACGCCTAGGGAGATTAGAGTATCGGTCGA | 5.75 |
| AGTCCTGACCTTGGACTCTGCCCTTGGCCTGCCTAGGGAGATTAGAGTATCGGTCGA | 6.67 |
| CTTTCATCTTTGCGGTGAGCATTTGTTTAGGCCTAGGGAGATTAGAGTATCGGTCGA | 0.99 |
| TATCAGCTTTGAGACACCTGGCCAAGTACAGCCTAGGGAGATTAGAGTATCGGTCGA | -0.899 |
| GATGATCATGGCTCACTGCACCTTGACCTCGCCTAGGGAGATTAGAGTATCGGTCGA | 8.12 |
| AAGTATCTCGGTCAAACCTTTGACCCTTTAGCCTAGGGAGATTAGAGTATCGGTCGA | 6.9 |
| AGATCTGGATATGCCTGGGGTTCCAGTTACGCCTAGGGAGATTAGAGTATCGGTCGA | 0.546 |
| GTGCTCCTCCCCATCTCAGCCTCTCAGGTCGCCTAGGGAGATTAGAGTATCGGTCGA | 1.84 |
| GAAGATCGCAGACTTTGGACTCTGCAAGGAGCCTAGGGAGATTAGAGTATCGGTCGA | 6.68 |
| GTGGGTGCCAAACAAAAAGGGCAAAGGTCAGCCTAGGGAGATTAGAGTATCGGTCGA | 8.84 |
| TCTTATTGCCTCATGTTTGCAGAATGGCTGGCCTAGGGAGATTAGAGTATCGGTCGA | 0.617 |
| TGAAGCGACCCCTCGAGGCAACCTTTGACCGCCTAGGGAGATTAGAGTATCGGTCGA | 9.25 |
| GTCCATCACCTGGCTCTGAAAAACAAAATGGCCTAGGGAGATTAGAGTATCGGTCGA | -0.567 |
| ATCCTGCCTCCATTAATTAACCTTTGAGCTGCCTAGGGAGATTAGAGTATCGGTCGA | 6.76 |
| CCCATCCGCAGTGGGAGAGCAAGGGTCAAGGCCTAGGGAGATTAGAGTATCGGTCGA | 4.51 |

| Sequence | binding signal [log2 normalized intensity] |
| --- | --- |
| GGAGTGACCCTGGGAGCAAAGGTCAAGAGTGCCTAGGGAGATTAGAGTATCGGTCGA | 7.55 |
| TAGCCTTATCTCAGATGAGACTTTGGACTTGCCTAGGGAGATTAGAGTATCGGTCGA | 8.64 |
| CACAGACCTGCCTCTCTCTCATGTCTGTACGCCTAGGGAGATTAGAGTATCGGTCGA | 0.832 |
| GGTTCCAGCATGGACTTCACAGCCTGTTAGGCCTAGGGAGATTAGAGTATCGGTCGA | 0.147 |
| AAACATCAAGGAAGAGAACTCCCTATCCCCGCCTAGGGAGATTAGAGTATCGGTCGA | 1.36 |
| CTGTGCTGCCCTTTGCCCTTTGGGAAGGGGGCCTAGGGAGATTAGAGTATCGGTCGA | 6.59 |
| TTAGCTATCAGTGTTGACCTCTGGACCTCAGCCTAGGGAGATTAGAGTATCGGTCGA | 7.79 |
| CCTGCACACCTGCCTTTGATCAGGGACCTTGCCTAGGGAGATTAGAGTATCGGTCGA | 1.97 |
| TGGACATTGGCCCTTTGACCTTTAATCAAGGCCTAGGGAGATTAGAGTATCGGTCGA | 7.21 |
| AGTGTAAGGACATTGCCCCCTATGTAAAGGGCCTAGGGAGATTAGAGTATCGGTCGA | 4.09 |
| TTTGACATCACCTAACTTGTGGCTGGGTGAGCCTAGGGAGATTAGAGTATCGGTCGA | 1.15 |
| TATGTGCTCACTCCTGGGACAAGGACTTTGGCCTAGGGAGATTAGAGTATCGGTCGA | 3.11 |
| GGGCAGCAAACCTACCTGAACTTTGCCCCAGCCTAGGGAGATTAGAGTATCGGTCGA | 8.83 |
| TATGTCTCTCCTATTCAGGTATTTGCTCTGGCCTAGGGAGATTAGAGTATCGGTCGA | 0.488 |
| TTTTCAATCTTATTTTTACTATGTGGCATTGCCTAGGGAGATTAGAGTATCGGTCGA | 1.35 |
| TTATGCAGACCTTTGCCCTTTGTTTACATAGCCTAGGGAGATTAGAGTATCGGTCGA | 5.95 |
| TGAGACTTTGGACTTTTGAACTAAGGCTGGGCCTAGGGAGATTAGAGTATCGGTCGA | 5.5 |
| GGACTTTGGCCCTCAGCCCAATGTGGTAGGGCCTAGGGAGATTAGAGTATCGGTCGA | 6.09 |
| GGGCCCAGGGTTCTCTGTGACCTTTGGAAGGCCTAGGGAGATTAGAGTATCGGTCGA | 9.36 |
| AGAAGTTGGACTTTGTACATTCCAAATACGGCCTAGGGAGATTAGAGTATCGGTCGA | 7.64 |
| CTCATGTGGTCCTAAAATTGACCTTTGATCGCCTAGGGAGATTAGAGTATCGGTCGA | 11 |
| GACATAAATCACATTGTTAGCATAGCCTATGCCTAGGGAGATTAGAGTATCGGTCGA | -0.813 |

| Sequence | binding signal [log2 normalized intensity] |
| --- | --- |
| TTTCTGTTTGTCTTACTGTGTTGTCGTATTGCCTAGGGAGATTAGAGTATCGGTCGA | 2.11 |
| GCATTAACATCAACATGGACTTTGAGTCATGCCTAGGGAGATTAGAGTATCGGTCGA | 6.9 |
| CGACCTCCCCGTCACCCTCCCCGCCACCCCGCCTAGGGAGATTAGAGTATCGGTCGA | 7.01 |
| AAAAAAAAAAATTACTGACCCTTGCACTGTGCCTAGGGAGATTAGAGTATCGGTCGA | 5.45 |
| GCCCCAGCTCGCTCAGCTGGTTGCCCCTTTGCCTAGGGAGATTAGAGTATCGGTCGA | 4.47 |
| GGGCGTGTGTTAGACTTTGGACCTGGCCTGGCCTAGGGAGATTAGAGTATCGGTCGA | 7.98 |
| AGTATTACCATGTCCTGTGATTAAGGTCAAGCCTAGGGAGATTAGAGTATCGGTCGA | 2.96 |
| CGGACTTTGTCCTTTGATTTTTTAAAGTAAGCCTAGGGAGATTAGAGTATCGGTCGA | 5.37 |
| CTGTGCAAGCCCCTGACCAAGGGTCATGCTGCCTAGGGAGATTAGAGTATCGGTCGA | 3.96 |
| CCTTTGGACTGTGACCCCACCTCTCAGACAGCCTAGGGAGATTAGAGTATCGGTCGA | 5.4 |
| ATTTCTAGGTTTGATCTTTGCCCTACAATTGCCTAGGGAGATTAGAGTATCGGTCGA | 6.36 |
| CATGTTTACTTTTGCAAGGTTTGTTCTTATGCCTAGGGAGATTAGAGTATCGGTCGA | 1.87 |
| AGCTGCCCTTTGCACATGCCCCTCCCAGGGGCCTAGGGAGATTAGAGTATCGGTCGA | 2.81 |
| TACAGAATTCTCATGGAGGACTTTGGCCTTGCCTAGGGAGATTAGAGTATCGGTCGA | 7.81 |
| ATGGAGCTGGAGGGCAAAGGTCAGAGGCTGGCCTAGGGAGATTAGAGTATCGGTCGA | 6.88 |
| AGTCACACACACCTGTGTCCCCCAGGTCCAGCCTAGGGAGATTAGAGTATCGGTCGA | 3.56 |
| CAATCCAGAAGGCGCTGAACTTTGCCTTGTGCCTAGGGAGATTAGAGTATCGGTCGA | 5.04 |
| ACAGCACTGACCTTTGAGAGTCAACACTGAGCCTAGGGAGATTAGAGTATCGGTCGA | 3.53 |
| ATGAAGCAAGAGTCCAAATTCCTAGCCCTCGCCTAGGGAGATTAGAGTATCGGTCGA | 2.14 |

From article PMC10726135, “HNF4α isoforms regulate the circadian balance between carbohydrate and lipid metabolism in the liver”
